Results reported in PubChem BioAssay (NCI).
About 83,000 compounds went through this panel and 20% of them were active in at least one assay; those are over-represented in the sample as a whole.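 Growth was measured after 48 h exposure to one concentration of compound in 96-well plates. Values under 10 count as active.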 A number with no mark means an inactive call. Active and inactive are the calls of the source.

Tests used:
Test in all cases: NCI-60 one-dose screen, 48 h (100 = growth as untreated, 0 = no growth, -100 = all killed)
Conditions in all cases: 10 µM unless noted
[1] = system: SK-MEL-2 melanoma
[2] = system: EKVX NSCLC
[3] = system: SN12C renal
[4] = system: UO-31 renal
[5] = system: TK-10 renal
[6] = system: ACHN renal
[7] = system: CAKI-1 renal
[8] = system: A498 renal
[9] = system: CCRF-CEM leukemia
[10] = system: MOLT-4 leukemia
[11] = system: SR leukemia
[12] = system: RPMI-8226 leukemia
[13] = system: OVCAR-8 ovarian
[14] = system: OVCAR-4 ovarian
[15] = system: SK-OV-3 ovarian
[16] = system: IGROV1 ovarian
[17] = system: OVCAR-3 ovarian
[18] = system: HS 578T breast
[19] = system: NCI/ADR-RES ovarian
[20] = system: OVCAR-5 ovarian

Structure (SMILES)	growth [1] [%]	growth [2] [%]	growth [3] [%]	growth [4] [%]	growth [5] [%]	growth [6] [%]	growth [7] [%]	growth [8] [%]	growth [9]	growth [10] [%]	growth [11]	growth [12] [%]	growth [13] [%]	growth [14] [%]	growth [15] [%]	growth [16]	growth [17] [%]	growth [18] [%]	growth [19] [%]	growth [20] [%]
CCC(C)C1CCC(O)CC1 (centres undefined)	104	113	108	90.7	103	105	96.6	103	125%	104	93.7%	107	100	99.4	109	110%	108	104	103	
S=CN1CCCCC1	124	96.7	103	89.1	110	107	97.2	105	110%	109	99.5%	110	97.5	102	115	109%	102	112	106	
CSCC[C@@H]1C(=O)N(C)[C@H](C(C)(C)C)N1C(=O)c1ccccc1	106	102	104	90.4	106	110	100	126	111%	116	124%	117	100	105	113	100%	103	111	104	
O=S(=O)(O)c1cccnc1	136	93.7	105	109	104	105	95.2	101	-41.7% (active)	79.6	100%	66.4	104		103	132%	111	110	128	119
O=S(=O)(O)C(C(I)I)S(=O)(=O)O	109	112	110	89.6	111	114	100	106	105%	103	101%	114		107	106	114%	105	93.7	113	114
COC1C(=O)CCC2(CO2)C1(O)C1(C)OC1CCC(C)C (centres undefined)	78.7	76.2	74.9	48.7	119	72.1	71.4	113	70.4%	94	32.2%	77.4		89.7	101	-5.17% (active)	95.1	90.5	86.8	87.2
Cc1cc(Cc2ccccc2)c(O)c(Cc2ccccc2)c1	111	112	79.7	64.6	98.8	92.9	80.5	98.6	98.2%	64.6	91.3%	103	91.1		102	90.2%	101	106	82.6	88.2
CCCOCc1cn[nH]n1	104	103	105	91.6	102	110	104	100	109%	106	99.2%	111	102	110	109	113%	108		106	
CC(=O)C[n+]1ccc(C)cc1Sc1ccccc1C	127	103	64.8	78.5	106	97.1	102	127	1.97% (active)	54.7	130%	98.6	88.7	100	108	120%	102	95.7	101	
CC(C)(C)NCCC(O)c1cc(C(F)(F)F)nc2c(C(F)(F)F)cccc12 (centres undefined)	102	86.7	84.7	45.7	82.9	67.2	75.4	33.3	94.5%	89.6	121%	95.7	83.6		89.3	71.7%	75.9	65.5	84.6	77.8
CSc1nsc(N)n1	94.2	97.4	96	82.3	101	107	97.2	87.5	108%	97.9	98.4%		105	104	105	97.6%	110		101	107
Cc1[nH]c(=S)[nH]c(=O)c1C	107	109	106	96.4	107	96.6	103	110	96.9%	89.3	97.9%	115	89.8		106	104%	118	123	105	101
CC(C)N1CC(=O)N2CSCC2C1=O (centres undefined)	115	105	107	96.5	109	109	100	123	107%	111	114%	109	106		116	111%	104	98.7	109	
OCCc1ccc(Cl)cc1	99.3	97.9	94.9	90.5	94.7	105	92.7	106	96.9%	109	94.6%	101		103	100	104%	105	95	107	97.8
O=C1C=CC(=O)C2=C1CCCC2	110	69.1	98.7	70.9	132	90	79	132	18.8%	31.1	68.1%	72.4		88	89.4	80.5%	89		94.8	108
CC1CCC(C(C)(C)[N+](C)(C)C)CC1 (centres undefined)	114	96.6	102	94.8	95.6	105	103	86.8	98.4%	101	94%	102	100	98.9	102	115%	107	100	107	
CN1CCCN(C(c2ccccc2)c2ccc(Br)cc2)CC1 (centres undefined)	113	66.9	65.4	60.5	61.4	50.6	49.2	74.2	96.6%	55.5	4.87% (active)	84.1	93.9	84.7	81.5	78.6%	69.9	42.4	79.1	
